# Hits are enriched below; roughly 2.8% of the tested compounds scored in any of these assays.
# D3 antag – qHTS of D3 Dopamine Receptor Antagonist: qHTS | max response, negative = inhibition, % | AID 652054, 2013 | 2.5% of 360,000 active | D3R cells, DiscoveRx beta-arrestin luminescence, antagonist mode; active compounds read low; in the data active means max response below about -50%; inconclusive means no clear call, values can overlap the other calls; further: on the % scale 0 is the no-effect control and ±100 the full control effect
#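 Cells expressing the human receptor were seeded at 1500 cells/well, incubated overnight at 37 degrees C in 5% CO2, then exposed to library compounds with dopamine controls for 90 minutes at 37 degrees C before luminescent detection.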
# DRD3 agonist – qHTS of D3 Dopamine Receptor Agonist: qHTS. D3R DiscoveRx beta-arrestin cells, luminescence, 90 min. max activation, %. 0.58% of 410,000 active. AID 652048, 2013; in the data active means max activation above about 30%; further: 0% is about no effect
#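 Cells at 1500/well, incubated overnight, then treated with pinned compounds (dopamine as control) for 90 min at 37 degrees C. DiscoveRx reagent added for 30 - 60 minutes at room temperature; luminescence read.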
# B2AR arrestin – qHTS assay of beta-arrestin-biased ligands of beta2-adrenergic receptor; AID 492947, 2010; 0.02% of 330,000 active; beta-arrestin recruitment to beta2AR, cell-based reporter; Potency, µM (doses to about 46.1 µM), for the others: at the highest dose activation, most hits filed as activators; active means well fitted activation curve with a large enough effect; inconclusive means small, poorly fitted or top-dose-only effect;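 further: potency means the concentration at half of the fitted maximal effect; 0% = DMSO controls and full agonism = EC100 isoproterenol or metaproterenol; nearly all actives have a fitted effect of over 65% in size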
# Target sequence (P07550 whole entry, looked up): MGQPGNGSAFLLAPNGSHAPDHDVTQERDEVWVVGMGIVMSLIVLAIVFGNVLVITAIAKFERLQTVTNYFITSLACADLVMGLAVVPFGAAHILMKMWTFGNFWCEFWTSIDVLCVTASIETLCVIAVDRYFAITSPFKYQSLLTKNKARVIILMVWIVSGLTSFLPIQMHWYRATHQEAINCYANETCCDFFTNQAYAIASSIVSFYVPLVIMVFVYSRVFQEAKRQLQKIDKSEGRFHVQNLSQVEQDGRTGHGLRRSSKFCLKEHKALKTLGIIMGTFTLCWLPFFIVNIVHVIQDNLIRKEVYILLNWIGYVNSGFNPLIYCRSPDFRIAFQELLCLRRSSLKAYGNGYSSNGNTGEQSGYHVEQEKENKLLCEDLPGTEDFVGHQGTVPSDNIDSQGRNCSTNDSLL
# Giardia killer – Small Molecules that selectively kill Giardia lamblia: qHTS; Giardia lamblia trophozoite viability; activity change, % at 7.66 µM, hits read low; 0.15% of 340,000 active; in the data active means activity change below about -80%; inconclusive means between about -30% and that limit;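 further: parasites exposed to compound for two days anaerobically before the ATP read; on the % scale 0 is the no-effect control and ±100 the full control effect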
#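 Luminescence from cellular ATP indicates surviving trophozoites (100 cells/well) following 48 hrs anaerobic compound treatment at 37 deg C; signal develops 15-30 min at room temperature.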
# * marks the source's active call; other numbers are inactive results; ? = inconclusive; nt = not tested or not shown.
SMILES,D3 antag,DRD3 agonist,B2AR arrestin,Giardia killer
OC1(c2cccc(C(F)(F)F)c2)CCN(Cc2nnnn2Cc2ccccc2)CC1,5,6,0%,-2
COc1ccc(C(=O)Nc2cccc(N(C)S(C)(=O)=O)c2)cc1OC,-12,-20,0%,12
COc1cccc(NC(=O)c2ccc3nc(Cc4ccccc4)oc3c2)c1,nt,5,nt,nt
Cc1ccccc1NS(=O)(=O)c1ccc(C(=O)NCC(c2ccccc2)N(C)C)cc1 (stereo not drawn),?,-11,0%,10
COc1ccccc1NC(=O)CSc1nc(-c2ccc(C(C)(C)C)cc2)c(C#N)c(=O)[nH]1,nt,-19,nt,nt
CNC(=O)c1ccccc1Sc1ccc2c(/C=C/c3ccccn3)n[nH]c2c1,nt,6,nt,nt
O=C(O)c1ccc(-n2c(-c3cc(C4CC4)[nH]n3)n[nH]c2=S)cc1,?,-21,0%,-6
CC[C@@]12C(=O)N(c3ccc(OC)cc3)C(=O)N1[C@H](c1ccc(Cl)cc1)[C@@H]1C(=O)N(C3CCCCC3)C(=O)[C@@H]12,-57*,-41,0%,12
CCc1c(C)nc2cc(-c3ccc(OC)c(OC)c3)nn2c1NCC1CC1,86,38*,0%,-18
Cc1cc(=O)c(C(=O)O)cn1Nc1ccc(Cl)cc1,-53*,2,0%,-12
O=C(NC1CC2CCC(C1)N2Cc1ccccc1)c1ccccc1Cl (stereo not drawn),-89*,-18,0%,-15
O=C(c1cccc([N+](=O)[O-])c1)N1CCN(Cc2ccc3c(c2)OCO3)CC1,2,0,0%,-20
COc1ccccc1N1CCN(CCCCN2C(=O)C3CCCCN3C2=O)CC1 (stereo not drawn),-77*,-35,-1%,11
Cc1nc2nc(NC(=O)c3ccc(Cl)cc3)[nH]n2c(=O)c1Cc1ccccc1,nt,-4,nt,nt
Cc1cccc(N2CCN(C(=O)c3ccc4c(c3)N(Cc3cccc(Cl)c3)C(=O)c3ccccc3S4=O)CC2C)c1 (stereo not drawn),nt,-6,nt,nt
COc1nccnc1NS(=O)(=O)c1ccc(NC(=S)NC(=O)/C=C/c2ccccc2)cc1,-63*,-10,0%,-10
O=C(NCCCc1cnc[nH]1)NCCCN(Cc1ccc(Cl)cc1)c1ccc(Br)cn1,nt,nt,nt,3
O=C(Oc1cccc2cccnc12)c1ccco1,?,-13,0%,-9
C=CCOc1cccc(C2C(C(=O)c3ccc(C)o3)=C(O)C(=O)N2CCN(C)C)c1 (stereo not drawn),-64*,-7,0%,-12
O=[N+]([O-])c1ccc(/C=N/Nc2nc(N3CCCCC3)nc(N3CCCCC3)n2)o1,6,0,0%,-84*
O=C(NC(=S)NCc1nc2ccccc2[nH]1)c1ccc(F)cc1,17,-8,0%,-1
CS(=O)(=O)c1ccc([C@@H](O)[C@@H](CO)NC(=O)C(Cl)Cl)cc1,-51*,-25,0%,1
c1ccc2c(OCCCN3CCCCCC3)cccc2c1,-60*,-16,0%,-6
Cc1ccc(C)c(N2CCN(CCCc3ccccc3)CC2)c1,-65*,-20,0%,-5
COC(=O)c1nc(NC(=O)c2ccccc2Cl)n[nH]1,-60*,6,0%,1
SMILES,D3 antag,DRD3 agonist,B2AR arrestin,Giardia killer
Cc1nonc1OCCN1CCN(c2ccccc2[N+](=O)[O-])CC1,-58*,-9,0%,0
C=CCN(c1ccccc1)S(=O)(=O)c1cccc(C(=O)NC2CCN(Cc3ccccc3)CC2)c1,-79*,-27,0%,-19
O=C(COC(=O)c1ccccc1OCC(=O)Nc1ccc(Br)cc1)Nc1ccccc1,-51*,-4,0%,-3
Cc1ccccc1NS(=O)(=O)c1ccc(C(=O)NCC(c2ccco2)N(C)C)cc1 (stereo not drawn),-57*,-14,0%,4
Cc1ccc(S(=O)(=O)CCC(=O)N2CCN(c3ccc(Cl)cc3)CC2)cc1,13,32*,0%,-5
COc1ccc(C#Cc2c[nH]c(=O)c3cncnc23)cc1OC,nt,nt,nt,-2
O=C(O)CSc1cc(NS(=O)(=O)c2cccc([N+](=O)[O-])c2)c2ccccc2c1O,-51*,-16,0%,-81*
COc1ccccc1CN=c1c([N+](=O)[O-])nn(-c2ccc3c(c2)OCCO3)n1O,5,5,0%,-90*
CCCCn1cnc2c(=O)[nH]c(N)nc21,nt,nt,nt,-1
COc1ccc(/C=C\c2onc(C)c2S(=O)(=O)N2CCC(C(=O)Nc3cccc(Cl)c3)CC2)cc1,nt,62*,nt,nt
COc1ccc(OCCN2CCN(C(=O)c3ccc(OC(F)F)c(OC)c3)CC2)cc1,14,123*,0%,10
COc1ccccc1-n1cc2c([N+](=O)[O-])cc([N+](=O)[O-])cc2n1,-1,-4,0%,-85*
COc1ccc(C(CNC(=O)COc2ccc(Cl)cc2C)N2CCCCC2)cc1 (stereo not drawn),-13,-16,0%,-6
C[C@H](NC(=O)c1nc[nH]c1C(=O)N1CCN(C(=O)OC(C)(C)C)CC1)C(=O)OC(C)(C)C,2,10,0%,-5
CCCCCCc1cc2cc(-c3nnc(-c4ccccc4OC)o3)c(=O)oc2cc1O,72,37*,0%,8
COC(=O)c1[nH]c2cc(OC)ccc2c1NC(=O)c1ccc2c(c1)OCO2,-8,2,0%,-13
CCCn1cc(S(=O)(=O)c2cccc(Cl)c2)c(=O)c2cc(F)c(N3CCN(CC)CC3)cc21,nt,63*,nt,nt
O=C(c1cccs1)N1CCC(c2ccccc2)C1 (stereo not drawn),-59*,-8,0%,5
CCO[C@@H]1OC(C(=O)NCc2ccccc2)=C[C@H](c2cn(C(C)=O)c3ccccc23)[C@H]1CCCO,8,67*,1%,4
O=C(Nc1ccc(N2CCN(C(=O)c3cccs3)CC2)cc1)c1ccc([N+](=O)[O-])o1,nt,nt,0%,nt
CC(=O)OCC(=O)[C@@]12N=C(C)O[C@@H]1C[C@H]1[C@@H]3CCC4=CC(=O)C=C[C@]4(C)[C@H]3[C@@H](O)C[C@@]12C,nt,-2,nt,nt
O=C(c1cccnc1)N1CCN(Cc2ccccc2Br)CC1,-60*,-14,0%,-6
CC(=O)N1[C@H](C)C=C[C@]1(Cc1ccccc1)C(=O)O,8,31*,0%,5
COc1ccc(-n2nnnc2C(c2cccs2)N2CCN(C/C=C/c3ccccc3)CC2)cc1 (stereo not drawn),-60*,-23,nt,nt
C=CCNC(=O)c1ccc(CN2CCC(Cc3ccccc3)CC2)cc1,?,-26,-1%,11
Cc1cc(OCC(=O)NC2CCN(Cc3ccccc3)CC2)c2c(C)c(C)c(=O)oc2c1,-82*,-17,0%,28
Cc1ccc(NC(=O)CSc2nnc(-c3ccncc3)n2N)cc1C,-70*,1,1%,-12
Cc1nnc(-c2ccc(Cl)cc2)nc1NCCN(C)C,-6,-1,0%,-22
